Results reported in publication PMC4336329 (PLoS ONE, 2015).
Screen size: about 310,000 compounds; about 14,000 (4.5%) showed an effect of 50% or more. The effect is printed as a negative number. The full list was thinned out, with strong results kept by preference.
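Note: peak tail current of the secondary pulse compared with the same well before compound.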

These molecules were tested against human ether-à-go-go-related gene (hERG) potassium channel (human, UniProt Q12809) (assay: primary screen, population patch clamp on CHO cells stably expressing hERG; higher = less effect of the substance).
human ether-à-go-go-related gene (hERG) potassium channel, sequence (Q12809 whole entry, looked up): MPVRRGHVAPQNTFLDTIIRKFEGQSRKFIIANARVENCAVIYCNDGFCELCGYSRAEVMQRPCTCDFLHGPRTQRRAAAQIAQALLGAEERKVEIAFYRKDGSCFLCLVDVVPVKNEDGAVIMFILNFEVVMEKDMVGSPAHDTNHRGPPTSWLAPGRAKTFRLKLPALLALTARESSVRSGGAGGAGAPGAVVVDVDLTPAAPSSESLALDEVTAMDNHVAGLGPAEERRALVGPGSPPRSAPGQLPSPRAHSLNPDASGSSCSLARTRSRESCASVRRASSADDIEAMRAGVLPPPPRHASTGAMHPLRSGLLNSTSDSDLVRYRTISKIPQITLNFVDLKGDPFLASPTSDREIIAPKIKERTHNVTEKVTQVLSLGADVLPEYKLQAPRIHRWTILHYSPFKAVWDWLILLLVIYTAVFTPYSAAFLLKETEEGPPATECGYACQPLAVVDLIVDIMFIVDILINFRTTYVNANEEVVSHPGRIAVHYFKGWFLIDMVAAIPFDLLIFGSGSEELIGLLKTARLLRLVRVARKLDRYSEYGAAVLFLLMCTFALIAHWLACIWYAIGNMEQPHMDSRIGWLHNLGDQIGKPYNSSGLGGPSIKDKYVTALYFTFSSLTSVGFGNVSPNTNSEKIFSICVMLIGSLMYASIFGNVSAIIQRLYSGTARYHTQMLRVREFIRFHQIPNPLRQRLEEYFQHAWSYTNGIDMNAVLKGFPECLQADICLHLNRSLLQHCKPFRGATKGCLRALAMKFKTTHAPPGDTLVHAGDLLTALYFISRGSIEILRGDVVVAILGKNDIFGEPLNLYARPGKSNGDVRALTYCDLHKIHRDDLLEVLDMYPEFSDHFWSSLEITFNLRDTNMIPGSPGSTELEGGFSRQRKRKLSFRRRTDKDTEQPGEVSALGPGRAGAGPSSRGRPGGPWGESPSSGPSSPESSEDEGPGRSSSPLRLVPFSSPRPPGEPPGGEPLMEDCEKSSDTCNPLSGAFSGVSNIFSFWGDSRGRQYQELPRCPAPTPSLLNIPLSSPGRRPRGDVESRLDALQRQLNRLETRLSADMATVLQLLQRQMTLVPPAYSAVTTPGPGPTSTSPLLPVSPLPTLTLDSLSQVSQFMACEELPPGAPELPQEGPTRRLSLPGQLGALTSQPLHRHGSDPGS
O=C(/C=C/c1cccs1)Nc1sc2c(c1C(=O)O)CCCC2 was tested, and the “hERG current change (%, negative = inhibition) at 10uM” value was 28.5%. In the case of O=C(NCc1ccco1)c1cccc(S(=O)(=O)N2CCCCC2)c1, the “hERG current change (%, negative = inhibition) at 10uM” value is reported as -24.7%. COc1cc(CNCCc2ccc(F)cc2)ccc1OCc1ccc(Cl)nc1.Cl was tested, and the “hERG current change (%, negative = inhibition) at 10uM” value was -68.2%. In the case of O=C(Nc1ccc(Cl)cc1C(F)(F)F)C(Sc1cccc[n+]1[O-])c1ccccc1 (stereo not shown), the “hERG current change (%, negative = inhibition) at 10uM” value is reported as -81.3%. Cn1nnnc1SCC(=O)Nc1nn(-c2ccccc2)nc1C(N)=O was tested, and the “hERG current change (%, negative = inhibition) at 10uM” value was -13.8%. With CC(C)C[C@@H](CSc1ccc(Br)cc1)N1CCN(CC(C)C)CCC1=O the “hERG current change (%, negative = inhibition) at 10uM” value was -68.6%. O=C(C1CCN(c2ncnc3c2nc2n3CCCCC2)CC1)N1CCCCC1 was tested, and the “hERG current change (%, negative = inhibition) at 10uM” value was 16%. For Cc1cc(Br)cc(C)c1NC(=O)c1ccc(C#N)cc1F, the “hERG current change (%, negative = inhibition) at 10uM” value was -21.2%. For O=C(O)C(=O)O.O=[N+]([O-])c1ccc(S(=O)(=O)N2CCN(Cc3ccco3)CC2)cc1, the “hERG current change (%, negative = inhibition) at 10uM” value was 15.3%. With OC(COc1ccc(OCC(O)CN2CCCCC2)cc1)CN1CCCCC1 (stereo not shown) the “hERG current change (%, negative = inhibition) at 10uM” value was 15.9%. Oc1ccc(CCc2n[nH]c(=S)n2-c2ccc(F)cc2)cc1 was tested, and the “hERG current change (%, negative = inhibition) at 10uM” value was -22.2%. With CC(C)CN(C(=O)c1ccc(N2CCCC2=O)cc1)c1c(N)n(Cc2ccccc2)c(=O)[nH]c1=O the “hERG current change (%, negative = inhibition) at 10uM” value was 19.6%. In the case of CN1CCN(c2nnc(-c3cccs3)c3ccccc23)CC1, the “hERG current change (%, negative = inhibition) at 10uM” value is reported as -53.9%. For CCOc1ccc(N2C(=O)CC(N3CCC(O)(c4ccc(Br)cc4)CC3)C2=O)cc1 (stereo not shown), the “hERG current change (%, negative = inhibition) at 10uM” value was -49.1%. In the case of CN(c1ccc(C(=O)N2CCOCC2)cc1[N+](=O)[O-])C1CCCCC1, the “hERG current change (%, negative = inhibition) at 10uM” value is reported as -23.1%. CCN(CC)C(=O)CC(c1ccc(F)cc1)c1ccc(OC)cc1 (stereo not shown) was tested, and the “hERG current change (%, negative = inhibition) at 10uM” value was -25.1%. With O=C(O)C(=O)O.c1ccc(-c2ccccc2OCCOCCN2CCCCC2)cc1 the “hERG current change (%, negative = inhibition) at 10uM” value was -44.7%. For CCc1nnc(NC(=O)CSc2nc3cc(OC)c(OC)cc3cc2C)s1, the “hERG current change (%, negative = inhibition) at 10uM” value was 5.07%. COc1ccc(C(=O)CN2CCN(c3ccc(F)cc3)CC2)cc1 was tested, and the “hERG current change (%, negative = inhibition) at 10uM” value was -38.3%. For O=C(Nc1cc(C(F)(F)F)ccc1N1CCOCC1)c1cccnc1, the “hERG current change (%, negative = inhibition) at 10uM” value was -42.3%. In the case of S=C(NC1CCCCC1)N1CCn2cccc2C1c1cccnc1 (stereo not shown), the “hERG current change (%, negative = inhibition) at 10uM” value is reported as -8.63%. For O=C(NCC(=O)N(CCN1CCOCC1)C(C(=O)NC1CCCC1)c1cccnc1)c1cccs1 (stereo not shown), the “hERG current change (%, negative = inhibition) at 10uM” value was 13.1%. In the case of OCCC1CN(Cc2cccc3c2OCO3)CCN1C1CCCC1 (stereo not shown), the “hERG current change (%, negative = inhibition) at 10uM” value is reported as -20.4%. C/C(=N\NC(=O)c1cccc(Br)c1)c1ccc(Br)cc1 was tested, and the “hERG current change (%, negative = inhibition) at 10uM” value was 16%. O=C(NCCc1ccc(F)cc1)c1cccs1 was tested, and the “hERG current change (%, negative = inhibition) at 10uM” value was 10.4%. Cc1cc(C)n(CCNC(=O)CC2C(=O)NCCN2Cc2ccccc2C(F)(F)F)n1 (stereo not shown) was tested, and the “hERG current change (%, negative = inhibition) at 10uM” value was 8.81%. OC(CSc1ccc(F)cc1)CN1CCN(c2ccccc2)CC1 (stereo not shown) was tested, and the “hERG current change (%, negative = inhibition) at 10uM” value was -41.7%. CCOc1ccc(-n2ccnc(SCC(=O)Nc3ccc(OC)cc3OC)c2=O)cc1 was tested, and the “hERG current change (%, negative = inhibition) at 10uM” value was 9.58%. C=CCn1c(SCc2nc3ccccc3c(=O)[nH]2)nc2sc3c(c2c1=O)CCCC3 was tested, and the “hERG current change (%, negative = inhibition) at 10uM” value was 2.93%. With Cc1ccc(NC(=O)Nc2cccc3ccccc23)cc1 the “hERG current change (%, negative = inhibition) at 10uM” value was 19.5%. COc1ccccc1C(=O)N1CCC(N2CCN(c3ccccc3)CC2)CC1 was tested, and the “hERG current change (%, negative = inhibition) at 10uM” value was -8.58%. For CSC1=N/C(=C\c2ccc3c(c2)OCO3)C(=O)S1, the “hERG current change (%, negative = inhibition) at 10uM” value was 12.3%. In the case of COc1ccc(-c2noc(CCC(=O)NCCCN3CCC(Cc4ccccc4)CC3)n2)cc1, the “hERG current change (%, negative = inhibition) at 10uM” value is reported as -80.7%. With O=C(Nc1ccccc1N1CCCC1)c1ccc(Cl)cc1Cl the “hERG current change (%, negative = inhibition) at 10uM” value was 8.88%. With O=C(CCCn1ncn2c(cc3occc32)c1=O)NCc1cccc(Cl)c1 the “hERG current change (%, negative = inhibition) at 10uM” value was -61.3%. In the case of CC1(C)NC(=O)N(CC(=O)N2CCN(c3ccc([N+](=O)[O-])cc3)CC2)C1=O, the “hERG current change (%, negative = inhibition) at 10uM” value is reported as -66.1%. For Cc1cccc(NC(=S)N(CCc2ccncc2)C(C)C)c1C, the “hERG current change (%, negative = inhibition) at 10uM” value was -8.61%. CC(Oc1ccc2c(-c3ccccc3)cc(=O)oc2c1)C(=O)NCCCn1ccnc1 (stereo not shown) was tested, and the “hERG current change (%, negative = inhibition) at 10uM” value was -52.5%. With O=S(=O)(c1ccc2c(c1)OCCO2)N1CCC(n2cnc3cc(F)ccc32)CC1 the “hERG current change (%, negative = inhibition) at 10uM” value was -62.4%. For COC(=O)c1c(N)sc(C(C)=O)c1C, the “hERG current change (%, negative = inhibition) at 10uM” value was 0.466%. Cc1oc(-c2cc(F)cc(F)c2)nc1CN1CCN(C(=O)c2ccco2)CC1 was tested, and the “hERG current change (%, negative = inhibition) at 10uM” value was -40.5%. C=CCn1c(SCC(=O)c2cccs2)nc2sc(C)cc2c1=O was tested, and the “hERG current change (%, negative = inhibition) at 10uM” value was 1.56%. For S=C(NCc1ccc(Cl)cc1)NC1CCN(Cc2ccccc2)CC1, the “hERG current change (%, negative = inhibition) at 10uM” value was -41.8%. In the case of CCOC(=O)N1CCN(S(=O)(=O)c2ccc(C(=O)N(CCCN(C)C)c3nc4cc(OC)ccc4s3)cc2)CC1.Cl, the “hERG current change (%, negative = inhibition) at 10uM” value is reported as -56.2%. For c1ccc(N2CCN(c3nc(-c4cccs4)nc4ccccc34)CC2)cc1, the “hERG current change (%, negative = inhibition) at 10uM” value was -8.84%. CCn1c(=O)cc(OCC(=O)Nc2ccccc2C#N)c2ccccc21 was tested, and the “hERG current change (%, negative = inhibition) at 10uM” value was 6.06%. For CC(C)(CC(=O)O)CC(=O)N1CCCN(c2nccc(C(F)(F)F)n2)CC1, the “hERG current change (%, negative = inhibition) at 10uM” value was 17.8%. O=C(CSc1nnc2c(Cl)cc(Cl)cn12)N1CCN(S(=O)(=O)c2ccccc2)CC1 was tested, and the “hERG current change (%, negative = inhibition) at 10uM” value was -19.1%. In the case of CN(CC(=O)NCCC1=CCCCC1)S(=O)(=O)c1ccc2c(c1)c(=O)n(C)c(=O)n2C, the “hERG current change (%, negative = inhibition) at 10uM” value is reported as -64.9%. With N#Cc1c(N)nc2c(c1-c1ccncc1)CCCCC2 the “hERG current change (%, negative = inhibition) at 10uM” value was -12.3%. In the case of Cn1c2ccccc2c2c(C(=O)NCC3CCCO3)cn(C3CCCC3)c(=O)c21 (stereo not shown), the “hERG current change (%, negative = inhibition) at 10uM” value is reported as -0.664%. In the case of COC(=O)c1ccccc1NC(=O)N1CCCC1, the “hERG current change (%, negative = inhibition) at 10uM” value is reported as -11.9%.
